# Source: PubChem BioAssay
# LASV entry inh: qHTS for Inhibitors of binding or entry into cells for Lassa Virus; Lassa virus pseudotype entry inhibition, cell reporter; Potency, µM (top dose mostly 37.9 µM), without a hit: top-dose activity change, negative = inhibition, actives largely listed as inhibitors; actives 1.2% (n = 300,000); AID 540256, 2011; calls by dose curve; tested in HEK293 cells; further: nearly all actives have a fitted effect of over 50% in size
# HCV inhibitor: qHTS Assay for Inhibitors of Hepatitis C Virus (HCV); Potency, µM (top dose mostly 41.8 µM), without a hit: at the top dose activity change, negative = inhibition, usual class: inhibitors; Huh7.5.1 HCVcc-Cre infection, luciferase reporter, 44 h; actives 3.4% (n = 340,000); active means well fitted inhibition curve with a large enough effect; inconclusive means small, poorly fitted or top-dose-only effect, or another doubt; inactive means no such curve, though single readings can be large or run the other way
#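 1,000 cells/well; 4 h culture; + compound; + HCVcc-Cre (~0.5 moi); 44 h; luciferase substrate, RT 15 min; read 15 sec.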
# MARV entry inh: qHTS for inhibitors of binding or entry into cells for Marburg Virus; Marburg virus pseudotyped entry inhibition, cell reporter; Potency, µM (top dose mostly 37.8 µM), without a hit: at the highest dose activity change, negative = inhibition, usual class: inhibitors; actives 1.8% (n = 300,000); AID 540276, 2011; calls by dose curve; tested in HEK293 cells
# FMDV antiviral: High Throughput Screening for Foot and Mouth Disease Virus Antivirals; FMDV antiviral cell-based qHTS; actives 1.2% (n = 410,000); Potency, µM (titrated, usually from 57.9 µM), inactives show at the highest dose activity change, negative = inhibition, most hits filed as inhibitors; calls by dose curve; tested in HEK293T cells; further: read-out not given here; nearly all actives have a fitted effect of over 45% in size
# Vaccinia mCherry: qHTS for Stage-Specific Inhibitors of Vaccinia Orthopoxvirus: mCherry Reporter Primary qHTS; Potency, µM (series often up to 36.5 µM), for inactives: top-dose activity change, negative = inhibition, most hits filed as inhibitors; Vaccinia virus mCherry reporter infection, fluorescence; actives 0.63% (n = 310,000); AID 720579, 2013; calls by dose curve; tested in A549 cells; further: nearly all actives have a fitted effect of over 35% in size
# Vaccinia Venus: qHTS for Stage-Specific Inhibitors of Vaccinia Orthopoxvirus: Venus Reporter Primary qHTS. AID 720580, 2013. actives 0.46% (n = 330,000). Vaccinia virus Venus reporter expression, fluorescence. Potency, µM (top dose mostly 36.5 µM), for the others: at the top dose activity change, negative = inhibition, most hits filed as inhibitors; calls by dose curve; tested in A549 cells; further: nearly all actives have a fitted effect of over 30% in size
# Numbers without * were called inactive; i = inactive; ? = inconclusive; / = not tested or not shown; ! = not active in a repeat; [ ] = remark or other dose. A selection: hits, their analogues and other compounds. The true share with any hit is near 5.3%. On the % scale 0 is the no-effect control and ±100 the full control effect; potency means the concentration at half of the fitted maximal effect.
SMILES,LASV entry inh,HCV inhibitor,MARV entry inh,FMDV antiviral,Vaccinia mCherry,Vaccinia Venus
COc1ccccc1N1CCN(C(=O)C(CCSC)NS(=O)(=O)c2ccc3c(c2)oc(=O)n3C)CC1 (centres undefined),0%[46.1 µM],/,/,-8%,-17%,-14%
Cc1ccc2cc(CN(CCN(C)C)C(=O)Nc3ccc(Cl)cc3)c(=O)[nH]c2c1,?,6.3µM*,?,14%,-25%,-14%
COc1ccc(CC(=O)Nc2cccc(S(=O)(=O)N3CCCCCC3)c2)cc1OC,4.5µM*,?,?,?,?,-28%
CN(C)Cc1ccccc1-c1nc(NC2CCNCC2)c2ccccc2n1,/,/,/,-18%,/,/
Cc1cc(C)c2nc(SC(C)C#N)cc(C)c2c1 (centres undefined),-12%,10µM*,-18%,-17%,/,-12%
CN(C)CCCNc1nccc(-c2c(-c3ccc(F)cc3)nn3cc(C(F)(F)F)ccc23)n1,22µM*,/,/,/,/,/
O=c1c2sc3ccccc3c2n(Cc2cccc(C(F)(F)F)c2)c(=O)n1Cc1ccco1,-6%[46.1 µM],/,-30%[46.1 µM],-22%,-3%,-4%
COc1ccc(-c2cc(C(=O)Nc3c(C)nn(Cc4ccccc4Cl)c3C)no2)cc1OC,-1%,8.9µM*,-6%,?,/,/
CN(C)c1ccc(C=C2SC(=S)NC2=O)cc1,-21%[46.1 µM],3%,?,27%,-9%,96%
O=C(Nc1ccc(CN2CCOCC2)cc1)c1ccc(-c2cccc([N+](=O)[O-])c2)o1,/,32µM*,/,?,/,/
COc1ccc(NC(=O)Cn2nnc(-c3ccccc3NS(=O)(=O)c3ccc(OC)cc3)n2)cc1,?,11µM*,?,-20%,-4%,-26%
CN(N=O)c1cc(O)ccc1O,16µM*,/,?,/,/,/
COc1ccc2[nH]c(CN3CCC(CO)(CCOc4ccccc4)CC3)c(C)c2c1,?,10µM*,?,-25%,-29%,-11%
Cc1c(NS(=O)(=O)c2ccc3c(c2)OCCO3)cccc1-c1nc2cccnc2s1,/,13µM*,0%,?,-17%,-17%
Cc1cc(C(=O)N/N=C/c2c(C)[nH]c3ccccc23)n[nH]1,0%,6%,-10%[46.1 µM],1%,-14%[7.34 µM],2%[7.34 µM]
Cc1cccc(Cn2c(CN3CCC(C(=O)NCCc4ccccc4)CC3)cc3ccccc32)c1,?,/,/,-15%,-26%,-20%
CN1CCN(C(c2cccc(C(F)(F)F)c2)c2nnnn2Cc2ccccc2)CC1 (centres undefined),?,?,15µM*,/,-10%,-22%
CCOc1ccc(OCc2cccc(C(=O)Nc3ccc(CN4CCCCC4)cc3)c2)cc1,?,?,6.5µM*,0%,?,?
NC(=O)[C@H]1CC2(CC(c3cccc(NC(=O)COc4ccc(Cl)cc4)c3)=NO2)CN1C(=O)c1ccccc1C(=O)c1ccccc1 (some centres undefined),/,?,/,-28%,?,?
Cc1ccc(-c2csc(N(CCO)CCCn3c(C(F)(F)F)nc4ccccc43)n2)cc1,/,10µM*,/,?,-30%,?
COc1ccc(CC2C(=O)NC(C)C(=O)N(C)C3C(=O)N(C)C(Cc4ccc(O)c(c4)Oc4ccc(cc4)C3O)C(=O)NC(C)C(=O)NC(C)C(=O)N2C)cc1 (centres undefined),?,?,?,?,0.32µM*,0.089µM*
CC(C)Oc1ccc2ccccc2c1CNC[C@H]1O[C@@H](n2cnc(C(N)=O)n2)[C@H](O)[C@@H]1O,/,5µM*,/,-6%,-23%,-3%
COCc1c(C(=O)N/N=C/c2ccncc2)nnn1-c1nonc1N,-1%[46.1 µM],4%,?,2%,i,-13%
Cc1c(-c2ccc(Cl)cc2)c(=O)oc2c(CN3CCN(CCO)CC3)c(O)ccc12,15%[46.1 µM],/,/,-17%,-17%,-20%
CCCC(C(=O)Nc1cccc(S(=O)(=O)N2CCCC2)c1)c1ccccc1 (centres undefined),7.1µM*,?,?,-3%,?,-14%
SMILES,LASV entry inh,HCV inhibitor,MARV entry inh,FMDV antiviral,Vaccinia mCherry,Vaccinia Venus
CCCCCCCCNC(=O)CC(NS(=O)(=O)c1ccc(NC(C)=O)cc1)C(C)C (centres undefined),2.1µM*,15%,8%,12%,-27%,-23%
Cc1ccc2cc(CN(CCN(C)C)C(=S)Nc3ccccc3)c(=O)[nH]c2c1C,?,10µM*,?,-1%,i,7%
NC(=S)N/N=C/c1ncc(C(F)(F)F)cc1Cl,?,5.6µM*,?,-16%,1.4µM*,-22%[7.34 µM]
O=S(=O)(O)c1cc(Cl)cc(N=Nc2ccc(O)cc2O)c1O,-20%,1%,-4%,?,93%,97%
Cc1nn(-c2ccccc2)c2c1cc1c(=O)n(C)c(=O)nc-1n2-c1cccc(Cl)c1,11%[46.1 µM],/,-5%[46.1 µM],-14%,8%,12%
Cc1nn(-c2ccccc2)c(C)c1/C=N/Nc1nc2ccccc2[nH]1,?,?,13µM*,?,?,-5%
CCOc1cccc(C(=O)N(Cc2ccc(CC)cc2)C2CCS(=O)(=O)C2)c1 (centres undefined),-1%[46.1 µM],/,-16%[46.1 µM],-7%,-20%,-21%
O=C(O)c1cccnc1SCc1ccccc1,2%,7%,14%,30%,/,/
COc1cccc(CNC(=O)Cn2c(=O)ccc3cc(S(=O)(=O)N4CCC(C)CC4)ccc32)c1,24%[46.1 µM],/,/,-12%,-15%,-14%
CC(=O)Nc1ccc(S(=O)(=O)NC2CC(=O)N(c3ccc(C)cc3)C2)cc1 (centres undefined),-21%,-1%,0%[46.1 µM],-13%,i,-11%
Cn1cccc1C(=O)NC(=O)COC(=O)c1ccc(S(C)(=O)=O)c([N+](=O)[O-])c1,?,?,?,32µM*,-9%,-9%
C=CCCC1(C(=O)c2ccccc2)C(=O)C(CC=C(C)C)=C(OC)C(CC=C(C)C)(CCC=C(C)C)C1=O (centres undefined),?,/,-1%[14.2 µM],/,/,/
COC(=O)c1cccc(NC(=O)c2cc3sccc3n2C)c1,51%[14.3 µM],14µM*,14%,16%,i,-11%
COc1cc2nc(N3CCN(C)CC3)nc(NC3CC3)c2cc1OC,/,/,/,/,-23%,-13%
CCC(=O)N/C(N)=N/c1nc(C)c2cc(C)c(C)cc2n1,-8%,?,0%[46.1 µM],-15%,?,?
Cc1ccc(-c2nnc3sc(-c4ccncc4)nn23)cc1,15%,0%,5.8µM*,2%,-11%,-8%
COc1cccc(CNc2nc3cc(-c4ccsc4)sc3c(=O)n2C)c1OC,/,/,/,32µM*,13%,-14%
COc1ccccc1-n1cc(CN2CCOc3ccc(CN4C[C@@H](C)O[C@@H](C)C4)cc3C2)cn1,/,/,/,-22%,-12%,1%
